Sm TGR block: S. mansoni TGR enzyme inhibition; AID 485364; purified TGR, DTNB reduction, TNB absorbance 405 nm; Potency, µM (highest dose often 114 µM), usual class: inhibitors; actives 3% (n = 360,000); also: nearly all actives have a fitted effect of over 60% in size
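First, TGR (20 nM dispensed) and NADPH were mixed with compound. Second, a 15 min room-temperature incubation followed. Third, further NADPH and then DTNB were added to start the reaction. Finally, TNB absorbance was monitored kinetically.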
CHX counter: counter-screen hit for Shiga toxin inhibitors, cycloheximide; actives 12% (n = 300,000); AID 2314; max response, %; cell reporter, cycloheximide protein synthesis inhibition counterscreen; in the data active = max response mostly above about 13%, no sharp cut-off; inactive = mostly below about 14%; also: read at 38.3 µM for the half of the compounds with a filed dose
LmPK inhibitor: blocks Leishmania mexicana pyruvate kinase activity | Q27686 | purified LmPK, Kinase-Glo ATP luminescence, 1 h | Potency, µM (top dose mostly 57.5 µM), usual class: inhibitors | actives 0.37% (n = 290,000)
Target sequence (Q27686 whole entry, looked up): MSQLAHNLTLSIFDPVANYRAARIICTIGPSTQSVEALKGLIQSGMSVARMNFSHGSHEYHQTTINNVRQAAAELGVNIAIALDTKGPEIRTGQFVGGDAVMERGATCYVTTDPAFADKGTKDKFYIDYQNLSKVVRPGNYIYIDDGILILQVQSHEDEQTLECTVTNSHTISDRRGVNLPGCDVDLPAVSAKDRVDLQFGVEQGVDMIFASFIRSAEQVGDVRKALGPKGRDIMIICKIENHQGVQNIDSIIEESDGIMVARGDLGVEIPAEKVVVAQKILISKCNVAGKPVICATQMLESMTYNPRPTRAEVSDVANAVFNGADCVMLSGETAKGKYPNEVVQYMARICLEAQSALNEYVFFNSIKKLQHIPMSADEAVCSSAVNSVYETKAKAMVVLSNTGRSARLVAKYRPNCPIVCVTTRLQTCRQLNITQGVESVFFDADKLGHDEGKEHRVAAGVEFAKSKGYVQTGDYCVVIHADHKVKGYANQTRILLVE
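Purified LmPK (0.1 nM) converted ADP (0.1 mM) to ATP with PEP (0.5 mM) in imidazole buffer pH 7.2 with KCl and MgCl2, 1 h at room temperature. ATP was read by Kinase-Glo luminescence; data normalized to uninhibited and no-enzyme controls.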
TbPYK inhibitor: inhibitors of Trypanosoma brucei pyruvate kinase; Q57TT1; TbPYK enzyme, Kinase-Glo Plus ATP luminescence, 45 min; Potency, µM (titrated, usually from 76.8 µM), most hits filed as inhibitors; actives 0.12% (n = 410,000); also: nearly all actives have a fitted effect of over 50% in size
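T. brucei PYK with substrate was exposed to pin-transferred compounds across a concentration series, then started with 130 uM ADP (final). After 45 min at room temperature, Kinase-Glo Plus luminescence was read, normalized and curve-fitted.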
Shiga toxin inh: Shiga toxin inhibition | Vero cells, Shiga toxin protein synthesis inhibition reporter | inhibition, % at 38.7 µM | actives 9.2% (n = 290,000); in the data active = inhibition mostly above about 28%, no sharp cut-off; inactive = mostly below about 43%
FBPA Giardia inh: Giardia lamblia aldolase inhibition | A8B2U2 | purified Giardia FBPA | Potency, µM (titrated, usually from 59.6 µM), usual class: inhibitors | actives 0.71% (n = 290,000) | AID 2451; also: nearly all actives have a fitted effect of over 55% in size
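40 nM FBPA preincubated 10 min at RT with compound (up to 57.5 uM final), then substrate plus GAPDH/TPI/NAD/arsenate coupling and diaphorase/resazurin added. Fluorescence read after 20 min at RT, 525/598 nm.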
Each line names hits and unclear results; the compound was inactive in the other large screens. This is one part of a sample in which hits are shown more often than they occur. Unless noted, calls follow the shape of the dose curve; as a rule, active = well fitted curve in the direction sought with a large enough effect; inconclusive = small, poorly fitted or top-dose-only effect, or another doubt; inactive = no such curve, though single readings can be large; an effect the other way counts as inactive or inconclusive.

O=C(NC1CCCCCC1)C1CCCN(c2ncccn2)C1 (stereo not drawn)	CHX counter 24
COc1ccc(OC)c2nc(-c3ccc4c(c3)OCO4)ccc12	CHX counter 62, Shiga toxin inh 105
COc1ccc(C(C[N+](=O)[O-])c2c(-c3ccccc3)cc3ccccn23)c(OC)c1 (stereo not drawn)	Sm TGR block 56.2µM, Shiga toxin inh 71.3, FBPA Giardia inh inconclusive
CN(C)c1ccc(C(=O)/C=C/c2ccco2)cc1	Sm TGR block 45µM, CHX counter 50, Shiga toxin inh 112
O=C(NC1CC(=O)N(c2ccc(F)cc2)C1)C1CC1 (stereo not drawn)	none (no result: CHX counter, LmPK inhibitor, Shiga toxin inh, FBPA Giardia inh)
CN(Cc1ccc(OC(F)F)cc1)C(=O)c1ccc(S(=O)(=O)N(C)c2ccccc2)cc1	none (no result: CHX counter, LmPK inhibitor, Shiga toxin inh, FBPA Giardia inh)
Cc1ccc2c(CSc3nnc4ccccn34)cc(=O)oc2c1C	Shiga toxin inh 60.2
Cc1cc(C)cc(NC(=S)NCc2cccn2C)c1	none
O=C(NC(=S)Nc1ccc(NC(=O)c2ccco2)cc1)c1ccccc1	none
Nc1cc(-c2ccc(Br)cc2)[nH]n1	CHX counter 11
COc1ccc(-c2nnc(SCC(=O)NC(=O)NCc3ccccc3)o2)cc1	none
COc1ccc(Cn2c(C)nc([N+](=O)[O-])c2SCC(=O)O)cc1[N+](=O)[O-]	Sm TGR block 35µM
COc1cc(C)ccc1OCc1cc(C(=O)N(Cc2nccn2C)C(C)C)no1	CHX counter 73, Shiga toxin inh 87 (no result: FBPA Giardia inh)
O=C(Nc1ccccc1Cl)c1cccc(COc2cc(Cl)ccc2Cl)c1	CHX counter 41.6, Shiga toxin inh 50.9
Cc1ccc(C(=O)N2CCN(c3ccc(NC(=O)c4cc(C)cc(C)c4)cc3)CC2)cc1	none (no result: FBPA Giardia inh)
CC(=O)c1c(C)[nH]c(C(=O)Nc2cccc3ccccc23)c1C	none
O=C1CCCCC1CCc1ccncc1 (stereo not drawn)	none (no result: Sm TGR block, CHX counter, LmPK inhibitor, Shiga toxin inh, FBPA Giardia inh)
O=C(Nc1ccc(C(=O)NCCCN2CCCCC2)cc1)C1=CSCCO1	none (no result: FBPA Giardia inh)
O=C(Nc1cccc(NC(=O)c2ccc(-c3cccc(Br)c3)o2)c1)c1ccco1	CHX counter 58, Shiga toxin inh 73
Cc1oc(-c2ccc3c(c2)OCCO3)cc1C(=O)NC(CCC(=O)O)C(=O)O (stereo not drawn)	CHX counter 27
O=C1C(=C2SCCCS2)CC/C1=C\c1ccc(F)cc1	CHX counter 31.0, LmPK inhibitor inconclusive, Shiga toxin inh 78.6
O=C(CNC(=O)c1ccccc1F)c1ccccc1	CHX counter 34
Oc1ccc(N=Nc2ccc3c(c2)OCCO3)c2ncccc12	CHX counter 48, Shiga toxin inh 95
COCCCNC(=S)N1CCN(c2nc3ccccc3s2)CC1	CHX counter 14
COc1ccc(C(=O)N(Cc2ccccc2)c2cccc(C)c2)cc1	Shiga toxin inh 24 (no result: FBPA Giardia inh)
Cc1ccc2nc(-c3ccc(NC(=S)NCCC(C)C)cc3)sc2c1	none (no result: Sm TGR block, CHX counter, LmPK inhibitor, Shiga toxin inh, FBPA Giardia inh)
CN(C)/C=N/c1ncc(C(=O)OC(C)(C)C)s1	CHX counter 30, Shiga toxin inh 69
Cc1cc(N2CCN(C)CC2)nc2ccc(NC(=O)CCC3CCCC3)cc12	FBPA Giardia inh inconclusive
Cc1ccc(SCCN2CCC(C(C)(C)C)CCC2=O)cc1 (stereo not drawn)	CHX counter 25.4, Shiga toxin inh 42.1
COc1cccc2cc(CC(=O)c3ccc(C)cc3C)c(=O)oc12	CHX counter 55.3, Shiga toxin inh 73.0
CCCn1c(SCC(=O)c2ccc3c(c2)OCCO3)n[nH]c1=O	CHX counter 30, Shiga toxin inh 62
CCC(C)c1ccc(NC(=O)C2CC2)cc1 (stereo not drawn)	CHX counter 25, Shiga toxin inh 59
COc1ccc(NC(=O)Cc2ccc(NC(=O)N3CCCCc4ccccc43)cc2)c(OC)c1	none (no result: CHX counter, LmPK inhibitor, Shiga toxin inh, FBPA Giardia inh)
CC1(C)CC(NC(=O)c2cccc(S(=O)(=O)Nc3cccc(Cl)c3)c2)CC(C)(C)N1	none (no result: CHX counter, LmPK inhibitor, Shiga toxin inh, FBPA Giardia inh)
CC[C@H](c1ccccc1)c1noc(CCN(CC)CC)n1	none (no result: Sm TGR block, CHX counter, LmPK inhibitor, Shiga toxin inh, FBPA Giardia inh)
C=CCn1c(O)c(/C(CC)=N/NC(=S)Nc2ccccc2)c(=O)[nH]c1=O	CHX counter 35, TbPYK inhibitor inconclusive, Shiga toxin inh 63
O=c1ncccn1[C@@H]1O[C@H](CO)[C@@H](O)[C@H]1O	none (no result: Sm TGR block, LmPK inhibitor, TbPYK inhibitor)
Cc1ccc(C(=O)NCc2ccco2)cc1S(=O)(=O)N1CCCC1	Sm TGR block 39.8µM
O=C(N/N=C/c1cccc(OC(=O)c2ccc3c(c2)OCO3)c1)c1cncc(Br)c1	CHX counter 48.8, Shiga toxin inh 56.1
CCOC(=O)C1(CCc2ccccc2)CCN(C(=O)[C@@H]2C[C@@H](C)NC(=S)N2)CC1	CHX counter 13
CN(C)C(=O)CSc1nnc2sc3ccccc3n12	none
Cc1oc(-c2ccc3c(c2)OCCO3)cc1C(=O)O	Sm TGR block inconclusive, LmPK inhibitor 14µM, TbPYK inhibitor inconclusive
O=C(NCCCN1CCOCC1)c1ccccc1	none
CN1CCN(C(=S)c2ccc(-c3cccc(Cl)c3Cl)o2)CC1	CHX counter 39.9, Shiga toxin inh active
O=C(CSc1nnc(Nc2ccccc2)s1)NCc1cccs1	none
CC(C)c1ccc(/C=N/NC(=O)c2ccccn2)cc1	CHX counter 32, LmPK inhibitor 14µM
CCC(=O)N/N=c1/sc2ccccc2n1C	none
CCOC(=O)c1sc(=NC(=O)/C=C/c2ccccc2)n(C)c1C	CHX counter 38, Shiga toxin inh 68
CCNc1ncc2nc(-c3ccccc3)c(=O)n(CCOC)c2n1	none (no result: Sm TGR block, CHX counter, LmPK inhibitor, TbPYK inhibitor, Shiga toxin inh)
CCOc1ccc(/C=C/C2=NNC(=O)CC2)cc1	CHX counter 23, LmPK inhibitor inconclusive, Shiga toxin inh 53 (no result: Sm TGR block)
O=C(Nc1nc(-c2cccc(Br)c2)cs1)Oc1ccccc1	none
CCOc1ccc(/C=C/C(=O)Nc2ccccc2C(F)(F)F)cc1	CHX counter 36, Shiga toxin inh 38
COC(=O)N/N=C/c1cn(CCOc2cccc(OC)c2)c2ccccc12	none
CN(C)Cc1ccccc1-c1nc(NCc2cccs2)c2ccccc2n1	none (no result: Sm TGR block, CHX counter, LmPK inhibitor, TbPYK inhibitor, Shiga toxin inh)
Cc1ccc(CNC(=O)c2cn(C)c(=O)c3c2c2ccccc2n3C)o1	Sm TGR block 22µM
N#CCSc1nnc(Nc2ccccc2)s1	none
COc1ccc(/C=C/C(=O)c2ccc(O)cc2O)cc1OC	none (no result: Sm TGR block, CHX counter, LmPK inhibitor, TbPYK inhibitor, Shiga toxin inh)
CC(Cc1ccccc1)N1CCCC1=O (stereo not drawn)	none (no result: Sm TGR block, CHX counter, LmPK inhibitor, Shiga toxin inh, FBPA Giardia inh)
COc1ccc(CCNc2cc(C)nc3c(-c4ccccc4)cnn23)cc1OC	CHX counter 48, Shiga toxin inh active
Cc1cccc(C)c1OCC(=O)N[C@@H](Cc1ccccc1)[C@@H](O)C[C@H](Cc1ccccc1)NC(=O)[C@H](C(C)C)N1CCCNC1=O	none (no result: Sm TGR block, CHX counter, LmPK inhibitor, Shiga toxin inh, FBPA Giardia inh)
O=c1oc2ccccc2cc1-c1csc(NN=C2CCCCC2)n1	CHX counter 45, Shiga toxin inh 81
O=C(CCCc1ccccc1)Nc1ccnn1C1CCN(Cc2ccccc2F)CC1	none (no result: FBPA Giardia inh)

Screens (PubChem BioAssay)
